The structures appear in SMILES notation. Hit rate of the full screen: of about 420,000 compounds, about 50,000 (12%) were called active. Roughly 26% stayed inconclusive and do not appear here. Calls follow the shape of the dose curve; as a rule, active = well fitted inhibition curve with a large enough effect; inconclusive = small, poorly fitted or top-dose-only effect; inactive = flat fitted curve, though single readings scatter. The list comes from a sample in which actives are over-represented; it also holds similar structures and randomly drawn compounds. Where a call stands in place of a potency, no number is given.
Potency is read from the fitted curve at half-maximal effect.

The assay can be described thus: qHTS for Inhibitors of human tyrosyl-DNA phosphodiesterase 1 (TDP1): qHTS in cells in presence of CPT. Also: nearly all actives have a fitted effect of over 55% in size. The settings on record: chicken DT40 Tdp1-/-;hTDP1 cells + 20 nM CPT, ATP luminescence, 48 h; series mostly up to 46.2 µM. Put shortly: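 Chicken DT40 Tdp1-/- cells complemented with human TDP1, 400 cells/well, exposed to compounds plus 20 nM camptothecin for at least 48 h at 37 C; viability read as ATP content by CellTiter-Glo luminescence.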
On the technique in general: qHTS replaces the single test concentration by a dilution series.
On to `Cc1ccc(CN2CCCOCCS2(=O)=O)cc1`, for which the Potency result is “inactive”.

With `COc1ccccc1NC(=O)C(CC(=O)O)Cc1cc(C)cc(C)c1` (centres undefined), the Potency result is “inactive”.

Consider `CC1CCN(CCC(=O)Nc2ccccc2)CC1`, for which the Potency result was “inactive”.

As for `COc1ccc(S(=O)(=O)N2CCCC(C(=O)Nc3ccc(NC(=O)c4ccccn4)cc3)C2)cc1` (centres undefined), the Potency is 7.31 µM (active).

As for `COc1ccccc1C(=O)Nc1ccc(Nc2ccccc2)cc1`, the Potency result is “inactive”.

Turning to `CC(=O)N1CCCc2ccc(NS(=O)(=O)c3ccc(F)cc3F)cc21`, the Potency result was “inactive”.

With `CCCN(CCC)CC(O)COc1ccccc1C(=O)Nc1ccccc1` (centres undefined), the Potency entry was “inactive”.

As for `Cc1ccc(CNC(=O)COc2ccc3c(c2)CCC3)cc1`, the Potency entry is “inactive”.

For the molecule `CCOc1ccc(N(CC)S(=O)(=O)N2CCCC(C(=O)NCc3ccc(SC)cc3)C2)cc1` (centres undefined), the Potency was 23.1 µM (active).

For `COc1cccc(OC)c1C(=O)NC(=S)Nc1ccc(N2CCOCC2)c(Cl)c1`, the Potency result is “inactive”.

Consider `CC1CC(C)CN(C(=O)CCNC(=O)Cn2cnc3ccccc3c2=O)C1` (centres undefined), for which the Potency entry was “inactive”.

Regarding `CCOC(=O)c1ccccc1NC(=O)CSc1nc2c(sc(=S)n2CC)c(=O)[nH]1`, the Potency entry is “inactive”.

Turning to `C=C(C)COc1ccc(-c2nc(N)ncc2-c2ccccc2OC)c(O)c1`, the Potency entry is “inactive”.

For `CC(=O)Nc1ccc(C(=O)N(C2=NC(C)CS2)c2ccc(Cl)cc2)cc1` (centres undefined), the Potency result was “inactive”.

For `O=C(NC(=O)c1ccccc1)NC(=O)c1ccccc1`, the Potency result is “inactive”.

On to `CN(CC(=O)Nc1ccc(Cl)cc1)C(=O)c1ccc(COc2ccccc2)cc1`, for which the Potency entry was “inactive”.

Consider `COc1ccc(-n2nnnc2SCC(=O)Nc2ccccc2)cc1`, for which the Potency entry is “inactive”.

Turning to `Cc1ccc(-n2ncc3c(N4CCC(C(N)=O)CC4)ncnc32)cc1`, the Potency entry is “inactive”.

Turning to `O=C(O)c1cccc(S(=O)(=O)Nc2ccc(O)cc2Sc2nc3ccccc3s2)c1`, the Potency result was “inactive”.

In the case of `O=C(Nc1nc2ccc([N+](=O)[O-])cc2s1)c1ccc(S(=O)(=O)N2CCCc3ccccc32)cc1`, the Potency was 4.61 µM (active).

Regarding `CC1(C)c2[nH]c3ccccc3c2C[C@H]2C(=O)N(N)CC(=O)N21`, the Potency result is “inactive”.

For the molecule `Nc1ccccc1Sc1ccc(C(F)(F)F)cc1[N+](=O)[O-]`, the Potency entry is “inactive”.

Take `C=CCC(NC(=O)Cc1ccccc1)C(=O)NCCC` (centres undefined): the Potency entry is “inactive”.

As for `COc1nc(N(C)C)nc(N2CC(=O)N(CCNS(=O)(=O)c3ccc(C)cc3)C2=N)n1`, the Potency result is “inactive”.

Take `CN1CCN(C(=O)c2cnn(-c3ccccc3)c2NC(=O)c2ccc([N+](=O)[O-])cc2)CC1`: the Potency result is “inactive”.

With `COc1cc(-n2c(C)nc3cc(C(=O)NCc4ccco4)ccc32)cc(OC)c1OC`, the Potency entry was “inactive”.

In the case of `NC(=O)COc1ccc2c3c(c(=O)oc2c1)CCCCC3`, the Potency entry is “inactive”.

On to `O=C(Nc1ccccc1)O/N=C1\CCCCC1c1ccc([N+](=O)[O-])cc1[N+](=O)[O-]` (centres undefined), for which the Potency entry was “inactive”.

Regarding `Cc1ccc(S(=O)(=O)N(C)c2ccc(OCC(=O)OCC(=O)N(CC#N)c3ccccc3)cc2)cc1`, the Potency entry is “inactive”.

Consider `COc1cc(C(=O)Nc2cc(C(F)(F)F)ccc2N2CCOCC2)ccc1O`, for which the Potency result was “inactive”.

For the molecule `COc1ccc2cc(C(=O)O)n(CC(=O)c3ccccc3)c2c1`, the Potency result is “inactive”.

As to `COc1ccccc1C(=O)NCC(=O)OCC(=O)Nc1nnc(-c2ccccc2)o1`, the Potency result was “inactive”.

For `O=C1CCC[C@@H]2C[C@@]3(C[C@@H]4CCN1[C@H]24)Nc1ccccc1NC3=NCc1ccccc1`, the Potency entry was “inactive”.

For `Brc1ccc(/C=N/N2CCN(C3c4ccccc4-c4ccccc43)CC2)s1`, the Potency entry is “inactive”.

As for `COc1ccc(S(=O)(=O)NC(C)C(=O)N2CCCCCC2)cc1` (centres undefined), the Potency result is “inactive”.

With `O=C1c2ccccc2C(=O)N1c1ccc(S(=O)(=O)N2CCOCC2)c2ccccc12`, the Potency result is “inactive”.

On to `CC(=O)Nc1nonc1-c1nc2ccccc2n1Cc1ccccn1`, for which the Potency entry is “inactive”.

For `CSCCC(=O)N1CCCC(CNC(=O)c2ccccc2Cl)C1` (centres undefined), the Potency entry was “inactive”.

For the molecule `O=C(CN1CCN(S(=O)(=O)/C=C/c2ccccc2)CC1)Nc1ccc(N2CCOCC2)cc1`, the Potency entry is “inactive”.

Regarding `CCCSc1nc2c(c(=O)[nH]c(=O)n2C)n1CCc1ccccc1`, the Potency entry is “inactive”.

As to `CCCNC(=O)C1CCC(Cn2c(=O)c3sccc3n(Cc3ccccc3F)c2=O)CC1` (centres undefined), the Potency was 14.6 µM (active).

Regarding `COc1cccc2c(O)cc(=O)n(C)c12`, the Potency entry is “inactive”.

`Nc1cccnc1Sc1ccccc1`: the Potency result is “inactive”.

Take `COc1ccc(-n2c(C)cc(C(=O)CN3C(=O)NC4(CCc5ccccc54)C3=O)c2C)cc1` (centres undefined): the Potency is 14.6 µM (active).

On to `Nc1nnc(SCC(=O)NCC(=O)Nc2ccc(F)c(F)c2F)s1`, for which the Potency result is “inactive”.

`CC(=O)C1=C(C)NC(=O)NC1c1cc(Br)ccc1OCC#N` (centres undefined): the Potency entry was “inactive”.

Take `CC(Sc1nnc(C2CC2)n1C1CC1)C(=O)Nc1ccc(C(N)=O)cc1` (centres undefined): the Potency result is “inactive”.

Regarding `COc1ccc(NC(=O)c2cc(-c3ccc(C)cc3)on2)cc1`, the Potency result is “inactive”.

In the case of `CC1(C(=O)NCc2ccccc2)CSCC(=O)N1CCCN1CCOCC1` (centres undefined), the Potency entry was “inactive”.

Take `Cc1ccnc(NS(=O)(=O)c2ccc(NC(=O)c3ccc(S(=O)(=O)N4CCOCC4)cc3)cc2)n1`: the Potency result was “inactive”.

Consider `O=C(Nc1cccc(F)c1)c1coc(=O)c(Br)c1`, for which the Potency is 1.3 µM (active).

As for `CN(C)/C(=N\OC(=O)c1ccccc1)c1nonc1N`, the Potency result was “inactive”.

For `CCOC(=O)C1(CCOc2ccccc2)CCN(C(=O)c2cncs2)CC1`, the Potency result was “inactive”.

On to `CCOC(=O)N(Cc1ccccc1)C1CC1`, for which the Potency entry was “inactive”.

Take `COCc1cc(=O)n2[nH]c(C)c(-c3ccccc3)c2n1`: the Potency result is “inactive”.

Regarding `c1ccc(-c2c[nH]c(-c3ccccc3)c2)cc1`, the Potency entry was “inactive”.

`O=C(Nc1cc(F)ccc1F)c1ccc2c(=O)n3c(nc2c1)CCC3`: the Potency result was “inactive”.

Regarding `COc1ccc(-n2c(C)nc3c(cnn3-c3ccccc3)c2=O)cc1`, the Potency is 29.1 µM (active).

As to `Cc1ccc(S(=O)(=O)c2c[nH]c3ccc(Cl)cc3c2=O)cc1`, the Potency result was “inactive”.

On to `CC(C)Cc1nnc(NC(=O)CN2C(=O)NC3(CCCCC3)C2=O)s1`, for which the Potency entry was “inactive”.

On to `Cc1cc(NC(=O)CCC(=O)N(c2cccc(F)c2)C(C(=O)NC2CCCC2)c2ccncc2)no1` (centres undefined), for which the Potency result was “inactive”.

For the molecule `Cc1cc(=O)n2[nH]c(-c3cccc(Cl)c3)cc2n1`, the Potency is 18.4 µM (active).

In the case of `COc1ccc(/C=C/C(=O)NC(=S)N2CCCC(C(N)=O)C2)cc1` (centres undefined), the Potency entry is “inactive”.

`CCOC(=O)C1=C(CN2CCc3ccccc32)NC(=O)NC1c1cccc([N+](=O)[O-])c1` (centres undefined): the Potency is 14.1 µM (active).

For the molecule `CCc1ccccc1NC(=O)c1cnn(-c2ccc(F)cc2)c1C1CCNCC1`, the Potency entry was “inactive”.

As to `NC(=O)COC(=O)c1sc2cc(F)ccc2c1Cl`, the Potency entry is “inactive”.

Take `Cc1ccc(C)c(-c2nnc(NC(=O)CS(=O)(=O)c3ccccc3)o2)c1`: the Potency is 11.6 µM (active).

Consider `O=C(NCC(O)c1nc2ccccc2[nH]1)c1ccc(Br)cc1` (centres undefined), for which the Potency entry was “inactive”.

With `CNS(=O)(=O)c1cccc(C(=O)OCC(=O)N2c3ccccc3NC(=O)C2(C)C)c1`, the Potency entry was “inactive”.

As to `Cc1c(C(=O)Nc2cccc(-c3nnc4n3CCCCC4)c2)oc2ccccc12`, the Potency is 14.6 µM (active).

As to `CCN(CC)S(=O)(=O)c1ccc(-c2cn3ccc(C)cc3n2)cc1`, the Potency result is “inactive”.

Consider `C[C@@H]1NC(=O)[C@@]2(C)[C@@H](c3ccccc3)[C@H]3COc4ccccc4[C@@H]3N2C1=O`, for which the Potency entry is “inactive”.

`COc1ccc(/C=C/C(=O)Nc2cccnc2)cc1OC`: the Potency entry is “inactive”.

On to `C/C(=N/NC(=S)Nc1ccccc1)c1ccc2c(c1)OCO2`, for which the Potency is 0.82 µM (active).

As for `CCOc1ccc(NC(=O)CC(Cc2ccc(Cl)cc2)C(=O)O)cc1` (centres undefined), the Potency entry is “inactive”.

For the molecule `O=C(c1ccco1)n1nc(-c2ccc(Cl)cc2)nc1NCc1ccccc1`, the Potency is 18.4 µM (active).

For `Cc1cccn2c(=O)c3cc(C(=O)NCCN4CCOCC4)c(=N)n(Cc4cccnc4)c3nc12`, the Potency was 13 µM (active).

Turning to `O=C(COc1ccc(-c2ccccc2)cc1)NN=C1CCCC1`, the Potency result is “inactive”.

With `CN(C)CCn1c2c(c(SCC(=O)Nc3ccccc3C(F)(F)F)nc1=O)CCCC2`, the Potency entry was “inactive”.

On to `CCc1ccc(OCCCn2c(CCCNC(=O)C3CCCCC3)nc3ccccc32)cc1`, for which the Potency is 8.91 µM (active).

Take `CCOC(=O)c1cc(-c2ccc(F)cc2)n(CC(=O)NCc2ccccn2)c1C`: the Potency result is “inactive”.

For `COc1ccccc1C(=O)CSc1cccc[n+]1[O-]`, the Potency entry was “inactive”.

Consider `COc1ccc(Cc2nc3ccc(C(=O)NCc4ccc(OC)cc4OC)cc3o2)cc1`, for which the Potency is 16.4 µM (active).

`Cc1ccc(C(=O)COC(=O)c2cccc(N3C(=O)c4c(C)nc5ccccc5c4C3=O)c2)cc1C`: the Potency result is “inactive”.

In the case of `CC(C)CN(C(=O)CSc1nncn1C)C1CCS(=O)(=O)C1` (centres undefined), the Potency entry is “inactive”.

In the case of `CCCN(C(=O)COC(=O)CNS(=O)(=O)c1ccc(NC(C)=O)cc1)C1CCS(=O)(=O)C1` (centres undefined), the Potency entry was “inactive”.

For the molecule `FC(F)(F)c1cccc(N/N=C/c2ccccc2)c1`, the Potency entry is “inactive”.

Turning to `O=C(NCCc1ccccc1)C(=O)NCC(c1ccco1)S(=O)(=O)c1ccccc1` (centres undefined), the Potency entry was “inactive”.

Consider `CCc1nnc(NS(=O)(=O)c2ccc(NC(=O)c3cccc(OC(F)(F)C(F)F)c3)cc2)s1`, for which the Potency entry was “inactive”.

For `O=C1[C@@H](c2ccccc2)[C@@H](c2ccccc2)N1c1cccnc1`, the Potency was 16.4 µM (active).

`Nc1nc(N)c(N=O)c(N)n1`: the Potency result was “inactive”.

Regarding `C=CC[C@@H](CC(=O)N[C@H](CO)Cc1ccccc1)C(=O)N[C@@H](COC(=O)[C@@H](CC=C)Cc1ccc(F)cc1)Cc1c[nH]c2ccccc12`, the Potency was 16.4 µM (active).

Turning to `CCC(=O)N1CCC(C(N)=O)(N2CCCCC2)CC1`, the Potency entry is “inactive”.

Take `CC(C)CC(=O)N/C(N)=N/c1nc2ccccc2s1`: the Potency is 23.1 µM (active).

Consider `O=C1N[C@H](Cc2ccccc2)C(=O)N[C@H]1Cc1cn(S(=O)(=O)c2ccccc2)c2ccccc12`, for which the Potency is 13 µM (active).

For the molecule `O=C(Cn1cnc2cc([N+](=O)[O-])ccc2c1=O)NC(=O)NCc1ccccc1`, the Potency entry is “inactive”.

For the molecule `O=C(CC1C(=O)NCCN1CC(c1ccccc1)c1ccccc1)NCCc1cn[nH]c1` (centres undefined), the Potency result was “inactive”.

For `CC(=O)c1ccc(N=C2SCCCN2C(=O)C2CCCCC2)cc1`, the Potency entry is “inactive”.

`Cc1ccc(SCC(=O)Nc2ccc3c(c2)OCCO3)cc1`: the Potency result is “inactive”.

For `Cc1ccc(-c2nnn(CC(=O)N(Cc3ccco3)C(C(=O)NC(C)(C)C)c3ccncc3)n2)o1` (centres undefined), the Potency entry was “inactive”.

As for `CCOC(=O)[C@H]1[C@H]2COc3ccc(OC)cc3[C@@H]2N2C(=O)c3ccc(F)cc3NC(=O)[C@@]12C`, the Potency result is “inactive”.

`CC1(C)CC(=O)C=C(Nc2ccccc2)C1`: the Potency entry was “inactive”.

For `CCOC(=O)c1cnc(SC)nc1Sc1ccc(Cl)cc1Cl`, the Potency entry was “inactive”.

With `COc1ccc(NS(=O)(=O)c2ccc(C)c(C(=O)NNC(=O)c3csc(N4CCOCC4)n3)c2)cc1`, the Potency entry was “inactive”.

Source of the values: PubChem BioAssay AID686979 (National Center for Advancing Translational Sciences (NCATS), 2013).
